Source: PubChem BioAssay (NCATS)
Values joined by “and” are separate entries in the source; they are usually repeats but may differ in a detail not shown here. Equal entries are not always repeated. Records with an inconclusive call do not appear. Active and inactive are the calls of the source. Unless noted, calls come from the whole dose curve; as a rule, active = well fitted curve in the direction sought with a large enough effect; inconclusive = small, poorly fitted or top-dose-only effect, or another doubt; inactive = no such curve, though single readings can be large; an effect the other way counts as inactive or inconclusive.

Experiments:
[1] = qHTS assay for measurement of the activity of small molecule inhibitors on Zika virus induced Caspase-3 activity in human iPSC derived neural progenitor cells (hNPCs) (AID 1224857); note: nearly all actives have a fitted effect of over 65% in size
Procedure, shortened: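 In medium with heparin 2 ug/ml and cyclopamine 2 uM, hNPCs (350 cells/well) received compound for one hour and then Zika virus at 2 FFU/cell; caspase activity was measured by Caspase-Glo 3/7 luminescence 6 h post-infection.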

[2] = qHTS assay for measurement of the activity of small molecule inhibitors on Zika virus induced Caspase-3 activity in human astrocytoma cells (AID 1224859)
Procedure, shortened: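 A cell-based luminescent caspase-3/7 assay used SNB-19 cells infected with ZIKV (2 FFU/cell) for 6 h following 1 h compound pretreatment.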

[3] = NS1 protein of Zika virus - qHTS assay to identify small molecule inhibitors in human HEK 293 cells (AID 1347053); note: nearly all actives have a fitted effect of over 55% in size
Procedure, shortened: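 Following 20 h seeding, HEK 293 cells took compound, then 1 h later ZIKV MR766 (MOI = 0.5). Incubation ran 24 h at 37 C before TR-FRET detection of NS1; a drop in signal indicates inhibition.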

[4] = qHTS of pediatric cancer cell lines to identify multiple opportunities for drug repurposing: Primary screen for TC32 cells (AID 1347089); note: nearly all actives have a fitted effect of over 60% in size; note: potency is the fitted concentration of half-maximal effect
Procedure, shortened: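 qHTS, TC32, 48 h drug treatment, CellTiter-Glo luminescence as a proxy for metabolically active cells; primary top concentration 46 µM (MIPE 11-pt, NPC 8-pt); confirmatory 11-pt.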

[5] = qHTS of pediatric cancer cell lines to identify multiple opportunities for drug repurposing: Primary screen for DAOY cells (AID 1347090); note: nearly all actives have a fitted effect of over 55% in size; note: potency is the fitted concentration of half-maximal effect
Procedure, shortened: (§1)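 Viability measured as metabolically active cells via CellTiter-Glo luminescence following 48 hours of compound exposure, 11-point dilutions in confirmatory testing. 500-1,000 cells/well plated 5 hours before dosing; controls were DMSO and 2.3 µM bortezomib.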

[6] = qHTS of pediatric cancer cell lines to identify multiple opportunities for drug repurposing: Primary screen for SJ-GBM2 cells (AID 1347091); note: potency is the fitted concentration of half-maximal effect
Procedure, shortened: as §1

[7] = qHTS of pediatric cancer cell lines to identify multiple opportunities for drug repurposing: Primary screen for A673 cells (AID 1347092); note: nearly all actives have a fitted effect of over 45% in size; note: potency is the fitted concentration of half-maximal effect
Procedure, shortened: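 Luminescence from CellTiter-Glo, taken after 15 min at room temperature, served as the proxy for metabolically active cells following 48 h treatment. Both potency and efficacy were taken from curves fitted to the titration data.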

[8] = qHTS of pediatric cancer cell lines to identify multiple opportunities for drug repurposing: Primary screen for SK-N-MC cells (AID 1347093); note: potency is the fitted concentration of half-maximal effect
Procedure, shortened: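 Metabolically active cells were quantified by ATP-dependent luminescence (CellTiter-Glo, 15 min at room temperature) following 48 h treatment. Cells had been plated at 500-1,000 per well and settled for 5 h beforehand.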

[9] = P-glycoprotein substrates identified in KB-8-5-11 adenocarcinoma cell line, qHTS therapeutic library screen (AID 1346987); note: nearly all actives have a fitted effect of over 65% in size; note: potency is the fitted concentration of half-maximal effect
Procedure, shortened: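 Steps: plate 500 KB-8-5-11 cells/well in DMEM + 10% FCS (colchicine removed); pin compounds in dose-response; incubate 72 h, 37 degree C, 5% CO2; add CellTiter-Glo, 5 min; read luminescence.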

[10] = qHTS of pediatric cancer cell lines to identify multiple opportunities for drug repurposing: Primary screen for BT-37 cells (AID 1347094); note: potency is the fitted concentration of half-maximal effect
Procedure, shortened: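 Cells plated at 500-1,000/well in growth medium, compounds added after 5 h. MIPE tested at 11 points (from 0.78 nM), NPC at 8 points (from 0.59 nM). CellTiter-Glo luminescence after 48 h; concentration-response curves from primary screen.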

[11] = qHTS profiling of the MIPE4 collection as inhibitors of Plasmodium falciparum (3D7) proliferation (AID 743344; call rule not given here); conditions: P. falciparum 3D7 in erythrocytes, SYBR Green DNA fluorescence, 72 h; at 28.5 µM (top of the series) unless noted
Procedure, shortened: (§2)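 Erythrocytes infected with P. falciparum (0.3% parasitemia, 2.5% hematocrit) incubated with compounds 72 h at 37 C, 5% CO2. Lysis with saponin/Triton buffer containing SYBR Green I, overnight at room temperature in the dark; DNA fluorescence (485/535 nm) normalised to 0.29 uM artemisinin and DMSO.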

[12] = qHTS profiling of the MIPE4 collection as inhibitors of Plasmodium falciparum (DD2) proliferation (AID 743345; call rule not given here); conditions: P. falciparum Dd2 in erythrocytes, SYBR Green DNA, 72 h; at 28.5 µM (top of the series) unless noted
Procedure, shortened: as §2

[13] = qHTS profiling of the MIPE4 collection as inhibitors of Plasmodium falciparum (DD2) proliferation (Rep 2) (AID 743346; call rule not given here); conditions: P. falciparum Dd2 in erythrocytes, SYBR Green DNA, 72 h; at 28.5 µM (top of the series) unless noted
Procedure, shortened: as §2

[14] = qHTS profiling of the MIPE4 collection as inhibitors of Plasmodium falciparum (HB3) proliferation (AID 743347; call rule not given here); conditions: P. falciparum HB3 in erythrocytes, SYBR Green DNA, 72 h; at 28.5 µM (top of the series) unless noted
Procedure, shortened: as §2

CC(=O)N1CCN(c2ccc(O)cc2)CC1
inactive: Potency [1] | outcome [2] | Potency [3] | Potency [4] | Potency [5] | Potency [6] | Potency [7] | Potency [8]

N#C/C(=C1/SC[C@@H](c2ccc(Cl)cc2Cl)S1)n1ccnc1
inactive: Potency [1] | outcome [2] | Potency [9] | Potency [3]
active: Potency [8] 11.9 µM

OC1(c2ccc(Cl)c(C(F)(F)F)c2)CCN(CCCC(c2ccc(F)cc2)c2ccc(F)cc2)CC1
inactive: Potency [1] | outcome [2]
active: Potency [9] 23.1 µM and 20.6 µM | Potency [4] 16.7 µM | Potency [7] 10.6 µM | Potency [8] 6.68 µM | Potency [10] 11 µM

CN(C(=O)C(Cl)Cl)c1ccc(OC(=O)c2ccco2)cc1
inactive: Potency [1] | outcome [2] | Potency [9] | Potency [3] | Potency [6] | Potency [7] | Potency [8] | Potency [10]

COc1ccc([C@@H]2Sc3ccccc3NC(=O)[C@@H]2O)cc1
inactive: Potency [1] | outcome [2] | Potency [3]

CCCCCCCCCCCCCCCC[N+](C)(C)Cc1ccccc1
inactive: Potency [1] | outcome [2] | Potency [9]
active: Potency [7] 13.3 µM | Potency [10] 30.9 µM

CC(NCCC(c1ccccc1)c1ccccc1)c1ccccc1 (stereo not given)
active: Potency [9] 16.4 µM
9.26%: parasite growth remaining, % of DMSO control (lower = more inhibition) [12]
inactive: Potency [1] | outcome [2]
3.07%: growth, % of control [14]
9.45%: parasite growth, % of DMSO control [11]
16.7%: parasite growth, % of control (lower = inhibition) [13]

C[C@H]1NCc2cc(-c3ccc4c(=O)c(C(=O)O)cn(C5CC5)c4c3OC(F)F)ccc21
inactive: Potency [1] | outcome [2] | Potency [9] | Potency [4] | Potency [5] | Potency [6] | Potency [8] | Potency [10]

C[C@H]1C[C@H](O)c2ccsc2S1(=O)=O
inactive: Potency [1] | outcome [2] | Potency [3] | Potency [4] | Potency [5] | Potency [6] | Potency [7] | Potency [8] | Potency [10]

Nc1c[n+](N2CCOCC2)no1
inactive: Potency [1] | outcome [2] | Potency [9] | Potency [4] | Potency [5] | Potency [6] | Potency [7] | Potency [10]

O=C(Nc1ccc(Cl)cc1)Nc1ccc(Cl)c(C(F)(F)F)c1
active: Potency [9] 20.6 µM | Potency [5] 13.3 µM | Potency [6] 3.35 µM | Potency [7] 21.1 µM | Potency [8] 4.73 µM | Potency [10] 27.6 µM
inactive: Potency [1] | outcome [2]

O=C1NC2CCCCN2C12CCN(CCCN1c3ccccc3CCc3ccc(Cl)cc31)CC2 (stereo not given)
active: Potency [9] 16.4 µM | Potency [6] 23.7 µM | Potency [8] 16.8 µM | Potency [10] 30.9 µM
inactive: Potency [1] | outcome [2] | Potency [4]

O=C(NN1CCCC1)NS(=O)(=O)c1ccc(Cl)cc1
inactive: Potency [1] | outcome [2] | Potency [9] | Potency [4] | Potency [5] | Potency [6] | Potency [8] | Potency [10]

CCOC(=O)N1CCC(Nc2ccc(Cl)cc2N)CC1
inactive: Potency [1] | outcome [2] | Potency [3] | Potency [4] | Potency [5] | Potency [6]

CCCCCCOC(=O)NC(=N)c1ccc(NCc2nc3cc(C(=O)N(CCC(=O)OCC)c4ccccn4)ccc3n2C)cc1
inactive: Potency [1] | outcome [2] | Potency [3]
